# Columns and labels:
# Experiment in all cases: PBM binding z-score (relative to random genomic background probes); higher = stronger binding; sequences stand for … in GC…GCGATTGACAGCGTAGAATGAAGG
# [1] = system: FXR:RXRa (NR concentration 270 nM, RXRa partner concentration 90 nM)
# Summary of the method: (§1)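 Scanned fluorescence from custom Agilent 4×180K protein-binding microarrays was regression-normalized. Binding z-scores use random background probes as reference. Ligand-free nuclear receptor dimers were incubated on the arrays for 1 h and detected with antibodies against each partner (one per run).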
# [2] = system: LXRa:RXRa (NR concentration 270 nM, RXRa partner concentration 90 nM)
# Summary of the method: as §1
# [3] = system: LXRa homodimer (NR concentration 270 nM)
# Summary of the method: as §1
# [4] = system: LXRb:RXRa (NR concentration 270 nM, RXRa partner concentration 90 nM)
# Summary of the method: as §1
# [5] = system: LXRb homodimer (NR concentration 270 nM)
# Summary of the method: as §1
# [6] = system: PPARa:RXRa (NR concentration 270 nM, RXRa partner concentration 90 nM)
# Summary of the method: as §1
# [7] = system: PPARg:RXRa (NR concentration 180 nM, RXRa partner concentration 90 nM)
# Summary of the method: as §1
# [8] = system: PPARg:RXRa 270nM:90nM, anti-RXR (NR concentration 270 nM, RXRa partner concentration 90 nM)
# Summary of the method: as §1
# [9] = system: PPARg:RXRa 30nM:10nM, anti-RXR (NR concentration 30 nM, RXRa partner concentration 10 nM)
# Summary of the method: as §1
# [10] = system: PPARg:RXRa 90nM:30nM, anti-RXR (NR concentration 90 nM, RXRa partner concentration 30 nM)
# Summary of the method: as §1
Sequence,PBM binding z-score [1],PBM binding z-score [2],PBM binding z-score [3],PBM binding z-score [4],PBM binding z-score [5],PBM binding z-score [6],PBM binding z-score [7],PBM binding z-score [8],PBM binding z-score [9],PBM binding z-score [10]
GCGACTGGGGCAAAGGAGGTTACCATAAGGTTGG,1.77,1.09,-0.0421,0.882,-0.261,2.06,3.15,3.93,1.89,3.87
CCTCGGAGGACAACAGGAGGCCAGAGCTGCCAGA,-0.418,-0.512,-0.358,-1.07,-0.956,-0.509,0.0998,-0.942,-0.765,-0.807
CCGACTGGGGCAAAGGATACCATACTCAGTACGA,-0.424,-0.501,-0.0956,-0.347,-1.05,1.32,4.4,5.19,3.28,5.31
TCTTGTAGATCAAGCACGTTAAGAAAGCCTGAGT,0.465,0.232,-0.171,0.106,-0.495,0.484,-0.254,1.12,2.5,1.97
CATACAGGGTCAGTTAGGCCAGAGTAGGGACGGC,3.37,2.29,-0.0109,1.79,0.655,3.36,2.24,1.92,0.738,1.41
TCTTGTAGTTCAAGCAGGTTAAGAAAGCCTGAGT,1.59,1.72,0.316,1.5,-0.0715,2.02,-0.535,1.65,2.53,1.94
AGAATGAGGTGATACGTAGATCAGGGAAGAAAGT,0.335,-0.0138,-0.435,-0.252,-0.444,1.52,1.16,1.16,0.448,0.958
TCATATAGGTAAAAGGTGAAAGTCGGTGTGGTAA,1.8,2.29,0.452,2.29,0.0331,5.57,9.43,8.85,10.3,10.2
TCTATTAGTTGGTTAGGGCAACCGAAACAGCGGA,0.675,0.576,0.522,0.534,1.35,0.448,-0.169,1.55,3.59,2.57
TCTTGTAGATGAGCAGGTTAAGAAAGCTGGCCAA,-0.174,-0.248,-0.441,-0.166,-1.02,0.327,-0.56,0.706,1.86,1.32
GCGACTGGGGTATCAGCAGGTTACCATAACTTAA,-0.215,0.488,-0.233,0.757,-0.459,0.871,0.146,0.0504,-0.489,-0.489
CGAACTAGGTCAATGACAGTGAATCTCCGCACGC,3.48,2.25,0.283,1.56,-0.147,4.35,6.92,5.8,2.99,5.2
GCGACCGGGGCAAAGCAGGTTACCATAAGGTTGG,0.264,0.812,-0.366,0.0322,-1.28,1.42,0.709,0.611,-0.666,-0.143
CCGACTGGGGTAAGGTTACCATAACGCACAGCCA,0.62,1.11,-0.0991,1.31,-0.565,2.14,2.11,2.5,0.595,1.71
GCTCGGAGGATAAGGTCAGAGCTTTGTCCGTAGA,2.22,1.66,-0.483,1.26,-1.34,2.62,0.136,1.3,-0.139,0.94
CGTAAAAGTTCAACTAAGGTAACGTAAAGCACGC,6.53,5.88,4.08,3.97,1.96,4.78,2.86,3.53,1.02,2.58
CGAACTAGGTCAGATCAGGACAGTGAAGGATGAT,2.96,0.93,-0.182,0.466,-0.387,3.07,5.57,4.64,1.82,3.82
CCTACTGGGCCATTCAGGGGTCATTGATCATATG,3.39,3.59,3.43,4.16,-0.118,4.49,2.95,3.73,1.27,2.64
TCTAGCAGGCCAAAGGGTCACTCAAGAGGTACGG,2.46,2.67,0.121,2.6,-0.592,3.89,3.36,4.84,3.5,4.89
ACTAGCATGCCAAGTTTGGGTCACTCAAACAAAG,0.0536,0.057,-0.432,0.606,-0.573,1.23,0.0927,0.138,-0.204,-0.214
CCTTACGGGTGACTGACAGGTTATAGCATTTGGA,0.488,0.771,-0.154,0.347,-0.474,1.2,0.53,0.218,0.1,-0.0326
CCTGCTAGGTCAATGGTGAGCTAAAGCAGCTCGC,2.56,1.58,-0.54,0.808,-0.0982,2.57,2.46,2.99,1.2,2.5
TCTTGTAGTTCAACAGGAGGTTAAGAAAGATCGA,1.51,2.8,1,1.78,0.269,2.44,0.0566,1.66,2.29,1.89

# Reference: the supplement of paper PMC6555819
